Consider 15 compounds from PubChem BioAssay (NCATS).

Records with an inconclusive call do not appear. Entries that show only a call come without a potency. Active and inactive are the calls of the source. Calls follow the shape of the full dose curve.

Sequence of Peroxisome proliferator-activated receptor delta (Homo sapiens) (Q03181 whole entry, looked up): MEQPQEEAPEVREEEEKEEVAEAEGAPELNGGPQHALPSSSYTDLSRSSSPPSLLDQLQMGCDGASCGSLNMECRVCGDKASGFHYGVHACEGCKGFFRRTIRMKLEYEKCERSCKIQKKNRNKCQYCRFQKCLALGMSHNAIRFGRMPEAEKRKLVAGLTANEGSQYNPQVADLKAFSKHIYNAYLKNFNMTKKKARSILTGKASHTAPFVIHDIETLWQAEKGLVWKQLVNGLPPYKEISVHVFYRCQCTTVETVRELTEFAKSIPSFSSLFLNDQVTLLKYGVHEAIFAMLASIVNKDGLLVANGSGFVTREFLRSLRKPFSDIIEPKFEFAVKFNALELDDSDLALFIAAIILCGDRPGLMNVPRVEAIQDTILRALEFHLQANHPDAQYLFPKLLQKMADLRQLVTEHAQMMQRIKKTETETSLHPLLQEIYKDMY

In the first experiment the target is Peroxisome proliferator-activated receptor delta (Homo sapiens) (UniProt Q03181). The experiment can be described thus: qHTS assay for small molecule agonists of peroxisome proliferator-activated receptor delta signaling (AID 588534). Conditions: HEK293T PPARdelta-UAS-bla, beta-lactamase ratio, 18 h; series mostly up to 76.7 µM. An outline of the steps:
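Agonist-mode beta-lactamase reporter readout (CCF4 dye, 2 h at RT) after 18 h at 37 °C exposure to a titration; Hill-equation fitting gave EC50 and maximal response.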
For the compound `CC1(C)C(C=C(Cl)Cl)C1C(=O)OCc1cccc(Oc2ccccc2)c1` (stereo unspecified), the result was inactive.

`C/C=C/C=C/C(=O)O`: the result was inactive.

Turning to `O=C(O)[C@H](O)[C@@H](O)[C@H](O)[C@H](O)CO`, the outcome was inactive.

Test system in a further experiment: not listed separately
Kind of experiment: Primary qHTS for inhibitors of SARS-S pseudo-typed particle cell entry (AID 1479145). Also: nearly all actives have a fitted effect of over 45% in size. Also: potency is read from the fitted curve at half-maximal effect. As to conditions: SARS-S pseudotyped particle cell entry, luciferase reporter; series mostly up to 57.1 µM. Background: In qHTS, concentration-response curves come from the screen itself.
Consider `CN1CCN(CCCN2c3ccccc3Sc3ccccc32)CC1`, for which the Potency is 28.2 µM (active).

In the case of `CS(=O)(=O)c1ccc([C@@H](O)[C@@H](COC(=O)CN)NC(=O)C(Cl)Cl)cc1`, the Potency result is “inactive”.

On to `Cc1c(OCC(F)(F)F)ccnc1C[S@@](=O)c1nc2ccccc2[nH]1`, for which the Potency result is “inactive”.

Consider `CC1(C)C(C=C(Cl)Cl)C1C(=O)OCc1cccc(Oc2ccccc2)c1` (stereo unspecified), for which the Potency result was “inactive”.

Consider `CC1(C)S[C@H]2[C@H](NC(=O)[C@@H](N)c3ccc(O)cc3)C(=O)N2[C@H]1C(=O)O`, for which the Potency entry is “inactive”.

As for `CCCCCCCCCCCCCCCC(=O)OCC=C(C)C=CC=C(C)C=CC1=C(C)CCCC1(C)C`, the Potency result was “inactive”.

As to `CC/C=C\C/C=C\C/C=C\C/C=C\C/C=C\C/C=C\CCC(=O)O`, the Potency result is “inactive”.

With `C[C@@](Cc1ccc(O)c(O)c1)(NN)C(=O)O`, the Potency entry was “inactive”.

In the case of `C[S+](CC[C@H](N)C(=O)O)C[C@H]1O[C@@H](n2cnc3c(N)ncnc32)[C@H](O)[C@H]1O` (stereo partly specified), the Potency entry was “inactive”.

Turning to `CC/C=C\C/C=C\C/C=C\C/C=C\C/C=C\CCCC(=O)O`, the Potency result was “inactive”.

Regarding `C=C[C@H]1CN2CC[C@H]1C[C@H]2[C@H](O)c1ccnc2ccccc12`, the Potency entry is “inactive”.

On to `C[C@]12C=CC(=O)C=C1CC[C@@H]1[C@@H]2[C@@H](O)C[C@@]2(C)[C@H]1CC[C@]2(O)C(=O)COC(=O)c1cccc(S(=O)(=O)O)c1`, for which the Potency entry is “inactive”.

`CC(C)(C)C(=O)OCC(=O)[C@H]1CC[C@H]2[C@@H]3CCC4=CC(=O)CC[C@]4(C)[C@H]3CC[C@]12C`: the Potency entry was “inactive”.
